Compound activity deposited in PubChem by National Center for Advancing Translational Sciences (NCATS).
KB-3-1 tox = qHTS assay for MDR1-selective chemotherapeutics: Primary screen using the parental adenocarcinoma cell KB-3-1; Potency, µM (titrated, usually from 46.1 µM), actives largely listed as cytotoxic; KB-3-1 viability, CellTiter-Glo ATP luminescence, 72 h; hit rate 1.4% among 400,000; also: % is scaled to controls: 0 for no effect and ±100 for the full control effect; nearly all actives have a fitted effect of over 60% in size
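KB-3-1 cells, DMEM (no phenol red) + 10% FBS; compound by pin transfer, 72 h, 37 °C. Readout: CellTiter-Glo luminescence after 10 min. Data normalized, curve-fitted.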
SW480 rerep = A quantitative high throughput screen for small molecules that induce DNA re-replication in SW480 colon adenocarcinoma cells; SW480 DNA re-replication, Hoechst DNA content imaging, 48 h; Potency, µM (top dose mostly 46.1 µM), inactives show at the highest dose re-replication activation, usual class: activators; hit rate 1.8% among 340,000; AID 624297, 2012; also: % of control where 0% means no effect; nearly all actives have a fitted effect of over 55% in size
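Hoechst fluorescence of nuclei (405 nm excitation, 500-530 nm emission) measured by plate-scanning imager after 48 hr compound exposure at 37 C; re-replication scored as increased number of nuclei with elevated intensity.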
KB-V1 cytotox = qHTS assay for MDR1-selective chemotherapeutics: Primary screen using the drug-selected MDR subline cells KB-V1 | hit rate 3.4% among 400,000 | Potency, µM (series often up to 46.1 µM), hits mostly cytotoxic | AID 1347076, 2019 | KB-V1 MDR cells viability, CellTiter-Glo, 72 h; also: % is scaled to controls: 0 for no effect and ±100 for the full control effect; nearly all actives have a fitted effect of over 60% in size
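Readout: CellTiter-Glo luminescence, 10 min after addition. Cells: KB-V1 MDR subline, 72 h at 37 degrees C with compound. Analysis: corrected, normalized data fitted to concentration-effect curves.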
MCF10A rereplic = A quantitative high throughput screen for small molecules that induce DNA re-replication in MCF 10a normal breast cells; MCF 10A DNA re-replication, Hoechst nuclear intensity, 48 h; Potency, µM (series often up to 46.1 µM), without a hit: at the top dose activity, positive = re-replication, actives largely listed as activators; hit rate 2.9% among 350,000; also: % of control where 0% means no effect; nearly all actives have a fitted effect of over 50% in size
ELG1 repair inh = qHTS screen for small molecules that inhibit ELG1-dependent DNA repair in human embryonic kidney (HEK293T) cells expressing luciferase-tagged ELG1 | HEK293T ELG1-luciferase reporter, luminescence, 16 h; DNA damage induced by 5-fluorouridine | Potency, µM (doses to about 46.1 µM), without a hit: top-dose activity change, negative = inhibition, most hits filed as inhibitors | hit rate 2.3% among 330,000 | AID 504467, 2011; also: % is scaled to controls: 0 for no effect and ±100 for the full control effect; nearly all actives have a fitted effect of over 55% in size
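Luminescence from the luciferase reporter, measured 30 min after ONE-Glo reagent at room temperature, was the read-out. Beforehand, 2,000 cells per well were exposed for 16 hr at 37 °C to 5-fluorouridine together with compound or vehicle.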
Active calls of the source: *; i = inactive; ? = inconclusive; · = no result shown; [ ] = another dose, or the depositor's remark. Hits are enriched below; roughly 8.1% of the tested compounds scored in any of these assays. Calls follow the shape of the dose curve; as a rule, active = well fitted curve in the direction sought with a large enough effect; inconclusive = small, poorly fitted or top-dose-only effect, or another doubt; inactive = no such curve, though single readings can be large; an effect the other way counts as inactive or inconclusive. Potency is read from the fitted curve at half-maximal effect.

SMILES	KB-3-1 tox	SW480 rerep	KB-V1 cytotox	MCF10A rereplic	ELG1 repair inh
Cc1c(/C=N/NC(=O)c2ccccc2O)c2ccccn2c1C(=O)c1ccc(F)cc1	?	19.6%	?	6.51µM*	23.1µM*
Cc1ccc(NC(=O)/C=C/c2ccco2)nc1	0.164µM*	?	0.103µM*	?	?
CCSc1ncc(Cl)c(C(=O)Nc2ccc(S(=O)(=O)N(C)c3ccccc3)cc2)n1	i	·	i	·	·
COc1cc(-c2nc(-c3ccc4c(c3)-c3ccccc3S4(=O)=O)c(-c3ccccc3)[nH]2)cc(OC)c1O	?	17.4%	?	?	4.61µM*
Cc1cccc(NS(=O)(=O)c2cccc(C(=O)NCC(c3ccco3)N(C)C)c2)c1 (stereo not drawn)	i	-5.7%	?	-0.5%	0.7%
NC(=O)c1ccc(N=Cc2ccc([N+](=O)[O-])s2)cc1	?	3.26µM*	?	14.6µM*	?
CN1CCN(CCCNC(=O)c2cnn(-c3ccccc3)c2-n2cccc2)CC1	i	·	i	·	·
Nc1c(C(=O)Nc2cccc(Cl)c2Cl)sc2nc(-c3cccnc3)ccc12	i	9.2µM*	i	5.17µM*	9.2%
CCOC(=O)NNc1ccc2nonc2c1[N+](=O)[O-]	?	23.1µM*	i	12.0%	?
Cc1ccc2[nH]c(=O)c(CN(CCCO)Cc3nnnn3Cc3ccccc3)cc2c1	i	·	i	·	·
COC(=O)c1ccc(N2CCCCC2)c(NC(=O)c2ccco2)c1	i	0.1%	i	?	23.1µM*
Cc1cccc(OCCn2c(NC(=O)c3ccco3)nc3ccccc32)c1	?	?	2.31µM*	15.2%	-5.2%
COC(=O)C1C(O)=C(C(C)=Nc2cccc3ccccc23)C(=O)CC1(C)C (stereo not drawn)	i	5.8µM*	i	11.6%	-3.9%
COc1cc(C#Cc2c(-c3cncn3C)n(C)c3ccc(-c4ccc5[nH]ccc5c4)cc23)cc(OC)c1	i	?	i	11.2%	?
O=C(CNc1cccc(Br)c1)Nc1ccc(S(=O)(=O)N2CCCCC2)cc1	i	·	i	·	·
CCOc1ccc(CNC(=O)CS(=O)(=O)c2cccc3nsnc23)cc1	i	·	?	·	·
O=C(CN1CCN(Cc2ccc(Cl)cc2)CC1)N1CCc2ccccc21	i	4.9%	i	-0.5%	-15.0%
O=c1[nH]c(CN2CCN(S(=O)(=O)c3ccccc3C(F)(F)F)CC2)nc2sc3c(c12)CCCC3	i	3.0%	i	-2.4%	16.4µM*
N#CCCn1cc(/C=N/O)c(-c2ccc(-c3ccccc3)cc2)n1	?	?	i	13µM*	?
CC1CN(C(=O)COC(=O)[C@@H](NC(=O)c2ccccc2Cl)C(C)C)CC(C)O1 (stereo partly drawn)	i	3.7%	?	-5.2%	16.4%
O=C(Nc1ccc(Cl)cc1C(=O)NCCN1CCOCC1)c1ccc(Cl)cc1Cl	i	0.0%	4.61µM*	0.6%	0.9%
COc1ccccc1C1CCN(C(=O)c2ccccc2)CC1	i	-6.1%	i	?	-5.1%
CN(C)/C=C/c1onc(-c2ccccc2Cl)c1C#N	i	1.5%	i	18.4µM*	?
COc1ccccc1OCCn1c(=O)sc2ccccc21	i	3.7%	14.6µM*	11.2%	22.7%
CCOC(=O)c1ccccc1NC(=O)CSc1nc2ccccc2c(=O)n1CCCN1CCOCC1	i	?	i	13µM*	?
SMILES	KB-3-1 tox	SW480 rerep	KB-V1 cytotox	MCF10A rereplic	ELG1 repair inh
CCSc1nc2ccccc2n1CC(N)=O	i	-5.9%	i	0.1%	-4.5%
COC(=O)c1sc(NC(=O)c2cc(-c3ccccc3)nc3ccccc23)c(C#N)c1C	1.46µM*	23.1%	1.64µM*	?	-1.8%
O=C(NCC(c1ccc2c(c1)OCO2)N1CCN(c2ccccc2)CC1)c1ccc(F)c(F)c1 (stereo not drawn)	i	·	i	·	·
CCCCC(=O)Nc1nnc(S(=O)(=O)N(C)Cc2ccc(Cl)cc2)s1	i	·	i	·	·
O=C(NCCc1ccccc1)c1ccc2nc(-c3ccco3)c(-c3ccco3)nc2c1	?	?	?	20.6µM*	?
Nc1c(-c2ccc(F)c(F)c2)nc2ncccn12	i	·	i	·	·
Oc1c(C(c2ccc(Cl)cc2Cl)N2CCCC2)sc2nc(-c3ccco3)nn12 (stereo not drawn)	i	·	i	·	·
O=C(N/N=C/c1sc2ccccc2c1O)c1cccc2ccccc12	i	?	?	?	-8.7%
Cc1ccc(CNC(=O)COc2ccc(C(=O)c3ccc(F)cc3)cc2)cc1	?	?	?	16.4µM*	22.0%
CCOC(=O)c1nc2nc(-c3cccs3)cc(C(F)(F)F)n2n1	i	0.8%	i	-45.4%	19.2%
Cc1ccccc1NC(=O)N1CCCC(c2nc(-c3ccc(F)cc3)no2)C1 (stereo not drawn)	i	4.9%	14.6µM*	3.4%	?
CCN(CC)S(=O)(=O)c1cccc(NC(=O)CNc2cccc(S(=O)(=O)N3CCOCC3)c2)c1	1.3µM*	5.6%	20.6µM*	15.1%	?
O=C(OCC(=O)N1CCCCCC1)c1ccccc1Br	i	2.4%	i	-0.1%	?
Cc1ccccc1Cn1ccc(NC(=O)c2cnn3c(C(F)(F)F)cc(-c4ccco4)nc23)n1	i	-4.9%	i	?	7.94µM*
Cc1nn(-c2ccccc2)c(C)c1C(=O)Nc1nnc(-c2ccco2)o1	?	?	5.8µM*	9.6%	6.3%
CCN(c1ccccc1)S(=O)(=O)c1ccc(NC(=O)c2nc(S(C)(=O)=O)ncc2Cl)cc1	5.17µM*	5.17µM*	?	?	?
CCC1CCCCN1C(=O)c1cc(S(=O)(=O)N2CCOCC2)ccc1C (stereo not drawn)	i	-4.5%	i	-7.2%	-2.6%
CCc1nc2ccc(C(=O)NCCCn3ccnc3)cn2c1N(C)Cc1cc2ccccc2s1	i	·	i	·	·
Fc1ccc(Oc2nc(-c3ccccc3)nnc2C(F)(F)F)cc1	i	1.9%	i	?	-1.0%
COc1cc(OC)cc(-n2c(=O)c3sccc3n(Cc3ccc(F)cc3)c2=O)c1	i	·	i	·	·
CCN(CC)S(=O)(=O)c1cccc(NC(=O)C2SC(=Nc3ccc(C)cc3C)C(C(=O)NCC3CCCO3)=C2N)c1 (stereo not drawn)	?	?	20.6µM*	?	?
COc1ccc(Cn2c(=O)cc(N)n(-c3ccccc3C)c2=O)cc1	?	14.6µM*	i	?	?
CN(C)CC1CC/C(=C\c2ccc(O)cc2)C1=O (stereo not drawn)	?	10.3µM*	?	3.26µM*	·
